The whole screen tested about 87,000 compounds, of which about 360 (0.41%) were called active. Shown is part of a subset that was picked to be rich in actives. Values without a mark were called inactive. No stated cut-off is given here; in the data, active means cytotoxicity above about 50%; inactive means the rest.

The nature of the test: cytotoxicity in HT1080 fibrosarcoma cells, cell-based, fluorescence readout (AID 620).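 Further: cells exposed to compound overnight then 4 h with Alamar Blue; 0% = vehicle DMSO and 100% = killing control.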 Particulars: HT1080 viability, at 10 µM, hits give high values.
For the compound `COc1cc(OC)cc(C(=O)Nc2nc3ccccc3[nH]2)c1`, the cytotoxicity was -1.1%.

For the compound `COCCCNC(=O)CC(NS(=O)(=O)c1ccc(Cl)cc1)c1ccco1` (centres undefined), the cytotoxicity was -9.5%.

Consider `CN(C)c1ccc(C(=O)c2ccccc2)cc1`, for which the cytotoxicity was -16.8%.

As for `Cc1cc(NC(=O)c2oc3ccccc3c2C)ccc1-n1cnnn1`, the cytotoxicity is 75.3% (active).

With `O=C(NC1CC1)c1sccc1-n1cccc1`, the cytotoxicity is 4%.

Consider `O=C(C1CCCN(Cc2cccc(F)c2)C1)N1CCCCC1` (centres undefined), for which the cytotoxicity was 14.1%.

Turning to `COc1cc2c(cc1OC)C(c1cccc(OC)c1OC)CC(=O)N2` (centres undefined), the cytotoxicity is -0.5%.

In the case of `Cc1occc1-c1nnc(SCC(=O)c2ccc(F)cc2)n1Cc1ccco1`, the cytotoxicity was -0.9%.

Turning to `CC(=O)Nc1ccccc1-c1nn[nH]n1`, the cytotoxicity is -11.5%.

For `N#CC1C(C#N)N2CCCN2C1c1ccc(Cl)cc1` (centres undefined), the cytotoxicity was -17.9%.

Turning to `CCOC(=O)CNc1c(-c2ccc(OC)cc2)nc2ccc(Cl)cn12`, the cytotoxicity is 73.3% (active).

For `COc1ccc(Br)cc1CN1CCCC(C(=O)N2CCCCCC2)C1` (centres undefined), the cytotoxicity was 1.9%.

Consider `Nc1c(C(=O)NCc2ccc3c(c2)OCO3)c2nc3ccccc3nc2n1CCCN1CCOCC1`, for which the cytotoxicity is 52.9% (active).

For `CCCSc1nnc(Sc2nnnn2-c2ccccc2)s1`, the cytotoxicity was 60% (active).

For the compound `Cc1c(C(=O)OCCOC(C)C)[nH]c2c1C(=O)CC(C)(C)C2`, the cytotoxicity is -5.6%.

On to `COc1ccc(C(CC(=O)O)NC(=O)COc2ccc(C)cc2)cc1OC` (centres undefined), for which the cytotoxicity is 4.5%.

For the compound `O=S(=O)(N1CCOCC1)n1nnc2ccccc21`, the cytotoxicity is -4.1%.

As for `CCCCCCc1ccc(-c2ncc(N)cn2)cc1`, the cytotoxicity was 97.1% (active).

`FC(F)(F)c1cc(-c2ccco2)nc(-n2cnc3ccccc32)n1`: the cytotoxicity is -14.2%.

In the case of `CCCCN(CCCC)S(=O)(=O)c1ccc(OC)c2ncccc12`, the cytotoxicity was 32.7%.

As to `Cc1ccc(C)c(NC2=NC3(CCCCC3)N=C(N)N2)c1`, the cytotoxicity is 4.3%.

As for `Cc1cccc(C)c1-n1c(C)cc(/C=C2\NC(=O)NC2=O)c1C`, the cytotoxicity is 15.3%.

On to `CCN(CC)S(=O)(=O)c1cccc(C(=O)Nc2ccc(Cl)cn2)c1`, for which the cytotoxicity was -7.6%.

Take `O=C(Cc1ccc(F)cc1)NCCc1ccccc1`: the cytotoxicity is -6.5%.

Turning to `Cc1cnc(C(=O)OCC(=O)N2c3ccccc3NC(=O)C2(C)C)cn1`, the cytotoxicity was -0.5%.

Regarding `COc1ccc(C2C3=C(Nc4ncnn42)c2ccccc2CC3)cc1OC` (centres undefined), the cytotoxicity is -2.9%.

As to `COC(=O)c1ccc(Oc2cc(C)nc(SC)n2)cc1`, the cytotoxicity was 48.5%.

As to `O=C(Nc1ccc(NC(=O)C2CCCCC2)nc1)c1ccco1`, the cytotoxicity is -0.2%.

On to `COc1ccc(-c2cc(-c3cccs3)c(C#N)c(SCC(=O)NCc3ccco3)n2)cc1`, for which the cytotoxicity was 55.1% (active).

The values are drawn from PubChem BioAssay AID620 (Sanford-Burnham Center for Chemical Genomics, 2007).
